Screening results as filed in PubChem BioAssay.
An excerpt weighted towards active compounds, which were near 3% of everything screened.
VDR inhibitor – inhibitors of human vitamin D receptor. P11473. VDR-SRC2-3 peptide fluorescence polarization, 2 h. Potency, µM, for the others: max response, negative = inhibition, most hits filed as inhibitors. 400,000 compounds, 0.93% hits. AID 504847; note: % is set by controls: 0 for no effect and ±100 for the full control effect
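After 23 nl compound addition and a short centrifugation, plates sat for 2 hours at ambient temperature; polarization of fluorescence then indicated loss of VDR binding to peptide SRC2-3.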
PTAP TSG101 blk – blocks PTAP/TSG101 interaction to inhibit HIV-1 budding. Q99816. Fluorescence polarization, FITC-PTAP peptide / Tsg101 binding. Potency, µM (highest dose often 115 µM), for inactives: at the highest dose activity change, negative = inhibition, actives largely listed as inhibitors. 340,000 tested, under 10 active; active = well fitted inhibition curve with a large enough effect in the main read-out, with a control signal flat, not every such curve was filed as active; inconclusive = small, poorly fitted or top-dose-only effect, or effect the other way, or a change in a side signal; inactive = no such curve, though single readings can be large or run the other way; note: % of control where 0% means no effect
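Tsg101 binding domain (10 uM final) was mixed with compound and a FITC-labeled PTAP peptide (50 nM final) in HEPES pH 7.5 buffer with NaCl, Tween 20, EDTA and TCEP; fluorescence polarization was read after 20 min at r.t.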
PLK1 PBD block – PLK1 (human) polo-box domain binding inhibition; Potency, µM, for the others: max response, negative = inhibition, actives largely listed as inhibitors; Plk1 PBD binding of FITC phosphopeptide, fluorescence polarization; AID 720504; 360,000 compounds, 2.8% hits; P53350; note: series mostly up to about 57 µM; % is set by controls: 0 for no effect and ±100 for the full control effect; nearly all actives have a fitted effect of over 65% in size
Target sequence (P53350 whole entry, looked up, the tested form may be a part): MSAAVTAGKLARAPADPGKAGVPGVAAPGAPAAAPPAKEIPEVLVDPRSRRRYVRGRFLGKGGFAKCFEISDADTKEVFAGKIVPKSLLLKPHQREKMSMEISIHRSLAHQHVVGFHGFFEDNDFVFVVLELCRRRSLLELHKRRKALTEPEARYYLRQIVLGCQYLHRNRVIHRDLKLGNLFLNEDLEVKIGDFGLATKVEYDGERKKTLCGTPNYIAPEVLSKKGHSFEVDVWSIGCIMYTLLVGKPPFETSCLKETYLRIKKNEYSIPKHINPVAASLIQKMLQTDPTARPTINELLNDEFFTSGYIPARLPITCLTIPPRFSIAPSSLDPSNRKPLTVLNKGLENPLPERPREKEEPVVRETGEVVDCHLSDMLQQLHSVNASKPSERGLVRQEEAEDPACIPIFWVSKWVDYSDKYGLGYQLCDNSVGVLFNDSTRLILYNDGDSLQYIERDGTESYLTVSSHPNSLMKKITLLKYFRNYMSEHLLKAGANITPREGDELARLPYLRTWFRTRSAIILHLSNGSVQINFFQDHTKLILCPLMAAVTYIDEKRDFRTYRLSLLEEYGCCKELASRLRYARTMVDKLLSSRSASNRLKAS
USP1-UAF1 inh – USP1/UAF1 (human) deubiquitinase inhibition; O94782; recombinant USP1/UAF1, Ub-Rhodamine cleavage fluorescence; Potency, µM (highest dose often 57.1 µM), inactives show at the top dose activity change, negative = inhibition, usual class: inhibitors; 390,000 compounds, 0.23% hits; AID 743255; note: % is set by controls: 0 for no effect and ±100 for the full control effect; nearly all actives have a fitted effect of over 60% in size
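1 nM enzyme complex + cpd, 15 min RT; start with Ub-Rho 150nM final; kinetic fluorescence ex 480/em 540, 6 reads q60 s. Buffer 50mM HEPES pH 7.8, 0.5mM EDTA, 0.1 mg/ml BSA, 1mM TCEP, 0.01% Tween-20.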
KAT2A inh – blocks human GCN5L2 histone acetyltransferase. Q92830. GCN5L2 HAT assay, ThioGlo1 CoA-SH fluorescence. Potency, µM (titrated, usually from 58.9 µM), without a hit: at the highest dose activity change, negative = inhibition, usual class: inhibitors. 390,000 compounds, 0.21% hits; note: % is set by controls: 0 for no effect and ±100 for the full control effect
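ThioGlo1-coupled HAT assay: 20nM GCN5L2, 70uM acetyl-CoA, 75uM H3(1-25) peptide, pH 7.5. Fluorescence read at 340/540nm at start and after 20 min at room temperature.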
Starred values were filed as active, the others as inactive; u = inconclusive; x = no result given; [ ] = dose if it differs, or a comment. Unless noted, calls come from the whole dose curve; as a rule, active = well fitted curve in the direction sought with a large enough effect; inconclusive = small, poorly fitted or top-dose-only effect, or another doubt; inactive = no such curve, though single readings can be large; an effect the other way counts as inactive or inconclusive. Potency is the fitted concentration of half-maximal effect.

SMILES	VDR inhibitor	PTAP TSG101 blk	PLK1 PBD block	USP1-UAF1 inh	KAT2A inh
CC(=O)CSc1ncnc2c1cnn2-c1ccccc1	u	-7%	24µM*	-19%	-15%
O=C(Nc1ccc2c(c1)OCCO2)c1ccccc1F	-15%	-4%	3µM*	-13%	-4%
O=C(c1ccccc1)N1CCN(c2ccc([N+](=O)[O-])c(NCc3cccnc3)c2)CC1	-5%	-2%	-5%	-22%	39%
Cc1cccc(-n2cnc3cc(C(=O)NC4CCCCCC4)ccc32)c1	19%	x	x	13%	-1%
CSc1ncccc1C(=O)NC1CC(C)(C)Cc2c1cnn2-c1ccccc1C (stereo unspecified)	-13%	-3%	3%	-19%	u
NC(Cc1ccc(F)cc1)c1csc(Nc2ccc(C(F)(F)F)cn2)n1 (stereo unspecified)	x	x	0%	x	x
Cc1cc(-c2nnc(SCC(=O)Nc3ccccc3F)n2N)n[nH]1	-6%	-5%	-14%	-9%	1%
COc1ccc(NC(=O)/C(Cl)=C(/Cl)S(=O)(=O)Cc2ccccc2)cn1	35µM*	-2%	5.3µM*	u	-1%
CCCCn1c(NS(=O)(=O)c2ccc(C)cc2)c(S(=O)(=O)c2ccccc2)c2nc3ccccc3nc21	u	-2%	9.5µM*	28µM*	-3%
Cc1cc(SCNC(=O)c2ccccc2)nc(C(C)C)n1	-28%	-1%	24µM*	4%	26%
CCOc1cc(/C=N/O)ccc1OCc1ccc(F)cc1	50µM*	-1%	24µM*	-12%	-3%
CC(NS(=O)(=O)c1ccc2c(c1)OCCO2)c1ccccc1 (stereo unspecified)	-1%	1%	-4%	-26%	-6%
Fc1ccc(Nc2ccnc(-c3ccc4c(c3)OCO4)n2)cc1	40µM*	x	x	x	28µM*
Cc1c(Cl)cccc1NC(=O)CCn1c(=O)c2cccn2c2ccccc21	-1%	x	x	-4%	-5%
C/C(CC1CC2=C(CC1(C)C)C(C)(C)CCC2)=N\NC(N)=S (stereo unspecified)	79µM*	-1%	17µM*	-7%	-7%
Cc1c(NC(=O)Nc2cccc(Cl)c2)c(=O)n(-c2ccccc2)n1C	3%	0%	-2%	-13%	1%
COc1ccc(N2CCN(C(=O)c3[nH]c4ccc(OC)cc4c3C)CC2)cc1	-21%	0%	27µM*	-26%	-8%
CC(C)(C=O)C1=CC(=O)c2ccccc2C1=O	45µM*	-4%	2.1µM*	u	-10%
O=C(O)c1ccccc1-c1csc(-c2ccccc2)n1	-7%	1%	-7%	-15%	-6%
Cc1ccc(C)c(Cn2c(=O)n(Cc3ccccc3)c(=O)c3sc4ccccc4c32)c1	-1%	x	x	-23%	-1%
CC(=O)c1cccc(CN2CCC(C(=O)Nc3cccc(-c4ccn[nH]4)c3)CC2)c1	-8%	0%	-13%	-4%	1%
Cc1ccc(-c2cn3nc(N4CCCC(C(=O)NCc5ccccc5F)C4)sc3n2)cc1 (stereo unspecified)	-6%	x	x	u	-7%
Oc1[nH]c2ccccc2c1N=NC(=S)N1CCOCC1	-25%	-2%	u	-22%	-27%
CN(C)C(C)(C)/C=C/C(O)(c1ccccc1)c1ccccc1	7%	-1%	5%	-26%	2%
CC(C)NC(=O)NC(=O)COC(=O)c1cc[n+]([O-])cc1	-25%	-2%	-10%	0%	-6%
SMILES	VDR inhibitor	PTAP TSG101 blk	PLK1 PBD block	USP1-UAF1 inh	KAT2A inh
O=C(COC(=O)c1ccc(O)cc1O)Nc1ccc2c(c1)OCCO2	-2%	-1%	3%	-21%	2%
COc1ccc2c(c1)c(=O)c(C(=O)c1ccc(C)cc1)cn2Cc1ccccc1F	-5%	x	x	11%	-9%
COc1ccccc1-c1nnc(C2CCN(S(=O)(=O)c3ccc(F)c(C)c3)CC2)o1	-8%	x	x	-23%	3%
COc1ccc(CNC(=O)C2CCN(S(=O)(=O)c3ccc4nc5c(c(C(=O)O)c4c3)CCCC5)CC2)cc1	5%	x	-3%	-18%	-18%
COc1cccc([C@@H]2Oc3ccc(Br)cc3C(=O)[C@H]2OC(=O)NS(=O)(=O)c2ccc(F)cc2)c1	-2%	x	x	x	x
Oc1ccc2ccccc2c1/C=N/c1nccs1	-3%	-9%	19µM*	-20%	-4%
Cc1ccccc1Cc1c(C)nc2nc(SCC(=O)NCCc3ccc(Cl)cc3)nn2c1C	-2%	x	x	-21%	-9%
Cc1[nH]n(-c2ccccc2)c(=O)c1C(c1ccc(O)c([N+](=O)[O-])c1)c1c(C)[nH]n(-c2ccccc2)c1=O	u	-3%	24µM*	-17%	x
COc1ccc(C)cc1NC(=O)Cn1cc(S(=O)(=O)Cc2ccccc2Cl)c2ccccc21	12%	x	x	-4%	-9%
c1ccc(-c2csc(Nc3cccnc3)n2)nc1	1%	-4%	-6%	-6%	1%
CC(C)(C)CC(C)(C)SSc1n[nH]c(=S)s1	u	0%	27µM*	-8%	x
Cc1cccc(C)c1Nc1n[nH]c(=S)s1	x	x	u	-16%	x
CN(C(=S)NC(=O)C12CC3CC(CC(C3)C1)C2)c1ccc(O)cc1	u	-3%	34µM*	-25%	-10%
Cc1oc2cc(O)ccc2c(=O)c1Oc1ccccc1	-10%	-5%	3µM*	-17%	-15%
Cc1cc(C)cc(-n2ccnc2SCC(=O)Nc2ccc(C)c(Cl)c2)c1	9%	x	x	-22%	-18%
COc1cccc(N2CCN(c3ccc4nnc(CCC(=O)Nc5ccc(F)cc5)n4n3)CC2)c1	-18%	-4%	-9%	-8%	0%
Cc1c(Cl)cccc1NS(=O)(=O)c1ccc2c(c1)C1C=CCC1C(c1ccc(C(=O)O)cc1)N2 (stereo unspecified)	u	-12%	11µM*	u	u
Cc1cc(C)c(NC(=O)COC(=O)Cc2ccsc2)c(C)c1	-15%	-5%	27µM*	-24%	-6%
CCCC(=O)Nc1sc(C(=O)OC)c(C)c1C(N)=O	-17%	-7%	21µM*	-13%	-3%
CCCc1nc2c(s1)CCc1onc(-c3ccc(Cl)cc3)c1-2	-14%	-4%	-10%	9%	-3%
Cc1ccccc1S(=O)(=O)Cc1ccc(C(=O)NCc2ccco2)o1	u	-3%	24µM*	-22%	-3%
O=C1CN(C(=O)COC(=O)/C=C/c2ccco2)c2ccccc2N1	-9%	-1%	9%	-19%	-7%
CCOC(=O)N/N=C/C=C/c1ccccc1[N+](=O)[O-]	-24%	0%	21µM*	-23%	2%
N#Cc1c(C#N)c(SSc2c(C#N)c(C#N)c(N)n2-c2ccccc2)n(-c2ccccc2)c1N	u	3%	2.7µM*	6%	x
Nc1cccc2cc(S(=O)(=O)O)ccc12	-29%	-8%	u	7.1µM*	x
CC12CCC(C(=O)N3CCCc4ccccc43)(OC1=O)C2(C)C (stereo unspecified)	-10%	-3%	-6%	-15%	-1%
Cc1nc2scc(C)n2c(=O)c1S(=O)(=O)NCC1CCN(Cc2ccc(Cl)cc2)CC1	-8%	-8%	19µM*	-17%	-5%
O=C(CCn1cnc2ccccc21)N/N=C/c1ccccc1O	-8%	-5%	8.4µM*	-25%	-3%
